In PubChem BioAssay (NCI) one finds growth data, which are given here for 16 compounds.

This is part of a sample that, as a whole, favours compounds with a hit. Of some 83,000 tested, about 20% had one in any assay.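 96-well plates, one dose, 48 hours. Percent growth reported; active if below 10.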 Values without a mark were called inactive. The source made the active and inactive calls.

Common to all, as to assay: NCI-60 one-dose screen, 48 h (100 = growth as untreated, 0 = no growth, -100 = all killed)
Holding throughout (details): 10 µM unless noted

In test [1] the test system is T-47D breast.
The subject of test [2] is BT-549 breast.
Test [3] relates to MDA-MB-435 melanoma.
In test [4] the test system is SW-620 colon.
The subject of test [5] is MCF7 breast.
The subject of test [6] is HCT-116 colon.
For test [7], the system named is HCC-2998 colon.
Test [8] deals with KM12 colon.

Turning to `CN(C)C1CN(C(=O)c2cc(-c3ccc4ncnc(N5CCc6cc(F)c(Cl)cc65)c4c3)cnc2N)C1`, the growth was 4.73% (active) in test [1]; -12.8% (active) in test [2]; 9.39% (active) in test [3]; 19.1% in test [4]; 5.85% (active) in test [5]; 10.6% in test [6]. The figures for the growth in test [7] and in test [8] were 15.3% and 18.2%, respectively.

Consider `CC(C)=CC(=O)N[C@H]1CC[C@]2(C)C3CC[C@]4(C)C(C(C)N(C)C)=CCC4C3CCC2[C@H]1O` (stereo partly drawn), for which the growth is 38.6% in test [1]; 54.4% in test [2]; -33.8% (active) in test [3]; -23.5% (active) in test [4]; 11.4% in test [5]; 2.25% (active) in test [6]. In addition, the figures for the growth in test [7] and in test [8] were 35.8% and 23.2%, respectively.

On to `CN1C(=O)N2CN3CCCN(C3)CN3C(=S)NC1C23` (stereo not drawn), for which the growth was 105% in test [1]; 117% in test [2]; 106% in test [3]; 101% in test [4]; 95.4% in test [5]; 106% in test [6]. In addition, the values for the growth in test [7] and in test [8] were 103% and 104%, respectively.

Regarding `CCCOC(=O)Nc1nc2ccc(SCC)cc2s1`, the growth in test [1] is 84.8%; in test [2] it was 85.5%; in test [3], 3.85% (active); in test [4] it was 52.5%; in test [5], 43.7%; in test [6] it was 62.8%. The figures for the growth in test [7] and in test [8] were 79.7% and 58.6%, respectively.

For `CCN(CC)CCN1C(=O)c2c(c3c4ccccc4[nH]c3c3ccc4ccccc4c23)C1=O`, the growth was 48.7% in test [1]; 84.5% in test [2]; -84.8% (active) in test [3]; 4.79% (active) in test [4]; -50.8% (active) in test [5]; 29.2% in test [6]. The growth is 85.5% in test [7] and -15.8% (active) in test [8].

With `Ic1ccc(Nc2nc3nonc3nc2Nc2ccc(I)cc2)cc1`, the growth in test [1] was -9.49% (active); in test [2], -21.7% (active); in test [3] it was 6.04% (active); in test [4], 13.8%; in test [5], 3.42% (active); in test [6], 0.308% (active). Moreover, the values for the growth in test [7] and in test [8] were 8.32% (active) and 7.87% (active), respectively.

On to `CC1(C)N=C(N)N=C(N)N1c1ccc(S(=O)(=O)Nc2nccs2)cc1`, for which the growth was 95.6% in test [1]; 94.1% in test [2]; 102% in test [3]; 98.2% in test [4]; 103% in test [5]; 100% in test [6]. The growth in test [7] was 113%; in test [8], 101%.

On to `O=c1cc(CNc2cc(F)cc(F)c2)c2ccc(I)cc2[nH]1`, for which the growth in test [1] was 35.8%; in test [2], 54.8%; in test [3], -28.1% (active); in test [4], 19.1%; in test [5] it was 21.9%; in test [6], 26.4%. Also, the growth is 64.6% in test [7] and 24.1% in test [8].

In the case of `Cc1ccc(S(=O)(=O)OCC#CCOS(=O)(=O)c2ccc(C)cc2)cc1`, the growth is -22.9% (active) in test [1]; 54.9% in test [2]; 49.3% in test [3]; 51.2% in test [4]; 31% in test [5]; 24.7% in test [6]. Besides, the growth was 81.6% in test [7] and 60.9% in test [8].

Take `O=C1O[C@@H](c2ccccc2Cl)[C@@H]2c3cc4c(cc3CCN12)OCO4`: the growth is 69.9% in test [1]; 101% in test [2]; 105% in test [3]; 97.2% in test [4]; 103% in test [5]; 94.9% in test [6]. Also, the figures for the growth in test [7] and in test [8] were 106% and 97.8%, respectively.

Consider `COc1ccc(/C=N/NC(=O)Cn2c(-c3ccc(S(C)(=O)=O)cc3)nc3ccccc32)cc1`, for which the growth in test [1] is 102%; in test [2], 103%; in test [3] it was 97.8%; in test [4], 97.6%; in test [5], 88.6%; in test [6], 91.7%. Besides, the figures for the growth in test [7] and in test [8] were 95.7% and 104%, respectively.

On to `COc1c2c(cc3c1C(=O)N[C@@H]1[C@@H](O)[C@@H](O)[C@H](O)C[C@@H]31)OCCO2`, for which the growth in test [1] was 84.9%; in test [2], 99.5%; in test [3] it was 108%; in test [4], 104%; in test [5], 93.9%; in test [6] it was 102%. Moreover, the growth in test [7] is 106%; in test [8], 99.1%.

On to `CCCCCCCCCCOC(=O)c1nn(C(C)=O)c2cc(C)c(C)cc12`, for which the growth was 99.7% in test [1]; 90.5% in test [2]; 100% in test [3]; 97.3% in test [4]; 94% in test [5]; 75.4% in test [6]. Also, the figures for the growth in test [7] and in test [8] were 105% and 104%, respectively.

`CCOC(=O)c1c(C)nc2ccccc2c1/C=C/c1ccc(F)cc1`: the growth in test [1] was 23.4%; in test [2], 73.6%; in test [3], 78.7%; in test [4], 85.5%; in test [5], 23.3%; in test [6], 56.2%. For the same compound, the growth in test [7] is 81.1%; in test [8], 72.5%.

For `O=C(Cc1ccc(/C=C/C(=O)c2ncc[nH]2)cc1)Nc1cc(F)c(F)c(F)c1`, the growth is 49.9% in test [1]; 66.7% in test [2]; 51.2% in test [3]; 13.1% in test [4]; 10.4% in test [5]; 15.8% in test [6]. Besides, the values for the growth in test [7] and in test [8] were 75.2% and 24.7%, respectively.

For the compound `CCn1cc(C(=O)O)c(=O)c2cc(F)c(N3CCN(CC(=O)Nc4ccccc4)C(C)C3)c(F)c21` (stereo not drawn), the growth in test [1] was 95.4%; in test [2], 106%; in test [3], 97.1%; in test [4], 105%; in test [5], 92.7%; in test [6] it was 99.9%. Further, the growth in test [7] and in test [8] was 99.9% in each case.
